# The campaign covered roughly 360,000 compounds. About 3,100 (0.86%) were called active.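 How the source made its calls: active means at least 50% inhibition at 5 µM, scaled per plate between neutral and stimulator controls; inactive means the rest.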 This excerpt belongs to a sample that is enriched for actives.
# Assay: inhibitors of PAF-induced NF-kB signaling, primary screen, cell-based, GFP fluorescence, uHTS (AID 588850);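 further: PAF is a Pseudomonas aeruginosa culture filtrate used as stimulus; plate controls were PAF-stimulated DMSO wells for no effect and unstimulated DMSO wells for full effect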
# Conditions: KKLEB NF-kB-GFP reporter, GFP fluorescence overnight, at 5 µM, stronger effect = higher value
row,Structure (SMILES),inhibition
1,Cc1nnc(NC(=O)Nc2ccc(Cl)c(Cl)c2)s1,83.2% (active)
2,C#CCN(C[C@H]1[C@H](OC(=O)NC2CCCC2)[C@H](OC(=O)NC2CCCC2)C[C@H]2C(=O)N(c3ccccc3)C(=O)[C@@H]12)S(=O)(=O)c1ccc(C)cc1,15.8% (inactive)
3,CC12CCC(=O)C=C1CCC1C2C(O)CC2(C)C1CCC2(O)C(O)CO (configuration not stated),24.8% (inactive)
4,Cc1cccc(C)c1NC(=O)C(Cl)C(=O)c1ccccc1 (configuration not stated),-23.4% (inactive)
5,O=C(CC(O)(C(F)(F)F)C(F)(F)F)Nc1ccc(Cl)c(Cl)c1,62.4% (active)
6,COCc1c(C(=O)OCc2c(C)noc2C)oc2ccccc12,-11.5% (inactive)
7,CCN(CC)S(=O)(=O)c1ccc2[nH]c(=O)cc(C(=O)N(C)C3CCS(=O)(=O)C3)c2c1 (configuration not stated),-1.3% (inactive)
8,CCCC(C(=O)NC1CCCC1)N(C(=O)Cn1nnc(-c2ccc(C)o2)n1)c1cccc(O)c1 (configuration not stated),-12.5% (inactive)
9,CC(=O)Nc1c2c(nn1-c1cccc(C)c1)CSC2,3.9% (inactive)
10,O=[N+]([O-])c1ccc(Oc2ccc(F)cc2Br)c2ccncc12,65% (active)
11,COc1cc(C(C(=O)NC2CCCC2)N(Cc2ccccc2)C(=O)c2snc(C(N)=O)c2N)ccc1O (configuration not stated),-3.3% (inactive)
12,O=C(O)CCc1nc2cc(Cl)ccc2n(Cc2ccccc2)c1=O,2.1% (inactive)
13,COC(=O)c1scc(C)c1NC(=O)CSc1ccc(Cl)cc1,-3.3% (inactive)
14,O=C(/C(=C/c1cccc(Cl)c1)c1nc2ccccc2[nH]1)c1ccccc1,82.3% (active)
15,Cc1cc(NCc2cccnc2)no1,-9.7% (inactive)
16,COc1ccc(CC(=O)N[C@@H]2c3cc(OC)c(OC)cc3C[C@H]2OCc2ccccc2)cc1,-5.1% (inactive)
17,COc1cccc(NCCC(=O)c2cccc([N+](=O)[O-])c2)c1,-10.5% (inactive)
18,Cc1ccc(CS(=O)(=O)c2ncc(Cl)c(C(=O)Nc3nnc(C)s3)n2)cc1,92.5% (active)
19,O=C(Nc1ccccc1)c1ccccc1Br,-3.5% (inactive)
20,CSc1nnc(NC(=O)c2nc(S(=O)(=O)Cc3ccc(C)cc3)ncc2Cl)s1,104% (active)
21,O=C(Nc1ccc2oc(-c3ccc4ccccc4c3)nc2c1)c1cccs1,51.3% (active)
22,O=C(CSc1nc(C2CC2)nc2ccccc12)Nc1cccc(O)c1,50.1% (active)

row,Structure (SMILES),inhibition
1,CC(C)=CCN1CCN(CCCc2ccccc2)CC1CCO (configuration not stated),1.3% (inactive)
2,COc1ccccc1C(=O)Nc1cccc(C(=O)N2CCOCC2)c1,-3.8% (inactive)
3,COc1cccc(CCNC(=O)COc2cccc3c2OC(C)(C)C3)c1,17.3% (inactive)
4,CC(=NNC(N)=O)C1CC2CCC1CC2 (configuration not stated),0.5% (inactive)
5,CCCCCC(=O)N1C[C@H](O)[C@@H](n2cc(COC(=O)c3ccccc3)nn2)C[C@@H]1c1ccc(C)cc1,-3.3% (inactive)
6,O=S(=O)(Nc1ccc(OC(F)(F)F)cc1)c1cccc2nonc12,-3.9% (inactive)
7,CN1CCc2c(sc3c2c(NCc2ccco2)nc2nnnn23)C1,-14.3% (inactive)
8,CC(=O)N1CCN(CC(=O)Nc2ccc(SC(F)F)cc2)CC1,5.2% (inactive)
9,O=c1nc(N2CCOCC2)nc2n1CCO2,-13% (inactive)
10,CN(CC(=O)NCC(c1ccccc1)N1CCCC1)S(=O)(=O)c1ccc(Cl)cc1 (configuration not stated),-5.7% (inactive)
11,O=C(c1cccnc1)N(Cc1ccccc1)C(=O)c1cccnc1,11.6% (inactive)
12,O=C(c1cccnc1)N(c1cc2sc(=O)oc2c2ccccc12)S(=O)(=O)c1ccccc1,67% (active)
13,CN(C)C(=O)Cn1c(=O)n(S(=O)(=O)c2ccccc2)c2ccccc21,5.9% (inactive)
14,CCOc1ccc(CCN2C(=S)N([C@@H](CC(C)C)CN3CCC[C@@H]3CN3C(=S)NC[C@@H]3Cc3ccc(O)cc3)C[C@@H]2Cc2ccc(O)cc2)cc1,40.9% (inactive)
15,Oc1c(C(c2cccs2)N2CCN(c3ccc(F)cc3)CC2)sc2ncnn12 (configuration not stated),17.4% (inactive)
16,Cc1c(Cl)cccc1NC(=O)Nc1ccc(C(=O)N2CCCC2)cc1,3.8% (inactive)
17,Cc1cccc(-n2nc3c(c2NC(=O)c2cc4ccccc4o2)CS(=O)(=O)C3)c1,4.3% (inactive)
18,C[C@H]1CC[C@]2(O[C@@H](CCO)C[C@@H](O)[C@@H]2O)O1,-22.2% (inactive)
19,CC(C)Cc1oc(C(=O)O)cc1CN,0.9% (inactive)
20,CCOC(=O)N1CCN(C(=O)c2ccccc2SCC(=O)NCC2CCCCC2)CC1,-2% (inactive)
21,CCOC(=O)c1c(C)[nH]c(C)c1C(=O)CSc1nc(N)cc(N)n1,-5.9% (inactive)
22,COc1ccc(NC(=O)CSCc2ccc([N+](=O)[O-])cc2)cc1OC,2.8% (inactive)

row,Structure (SMILES),inhibition
1,C#CCN(C[C@@H]1[C@@H](OC(=O)NC2CC2)[C@@H](OC(=O)NC2CC2)Cn2c(=O)ccc(=O)n21)S(=O)(=O)c1ccc(C)cc1,53.2% (active)
2,S=c1[nH]c2ccccc2c2ccccc12,-8.9% (inactive)
3,COc1ccc(-c2ccc(CN3C(C(C)C)C(=O)N(Cc4cn(CC5CCCCC5)nn4)CCS3(=O)=O)cc2)cn1 (configuration not stated),-2.4% (inactive)
4,CC(C)(C)OC(=O)NCCCCCC(=O)N/N=C/c1coc2ccccc2c1=O,4.1% (inactive)
5,CC(Sc1nncn1C)C(=O)Nc1ccccc1-c1ccccc1 (configuration not stated),-12.2% (inactive)
6,CCOc1ccc(C(C)=O)cc1CSc1nnc(-c2ccncc2)n1CCOC,-0.6% (inactive)
7,CCCn1nc(C(=O)NNC(=O)CSCC(=O)Nc2cc(C)on2)c2ccccc2c1=O,16.2% (inactive)
8,CCN(CC)CCCNC(=O)c1cn(C)c2ccc(S(=O)(=O)N(C)C3CCCCC3)cc2c1=O,9.2% (inactive)
9,COc1ccc2c(c1OC)C(=O)OC2Nc1nc(-c2ccccc2)cs1 (configuration not stated),88.8% (active)
10,Cc1ccc(COc2ccc(/C=N/NC(=O)CN3CCCCC3)cc2)cc1,-24.1% (inactive)
11,Nc1c(-c2ccc(F)cc2)cnn1C1CCS(=O)(=O)C1 (configuration not stated),-5.8% (inactive)
12,Cc1ccc(C2=CSC3=NS(=O)(=O)CCN23)cc1C,6.1% (inactive)
13,CNCC(O)c1ccc(O)c(O)c1 (configuration not stated),12.4% (inactive)
14,CC(=O)c1cccc(NC(=O)C2CCN(C(=O)c3ccccc3Cl)CC2)c1,4.3% (inactive)
15,Cc1ccc(-c2csc(NC3OC(=O)c4ccccc43)n2)cc1 (configuration not stated),81.3% (active)
16,Cc1cccc2sc(N(CCCN(C)C)C(=O)CCS(=O)(=O)c3ccccc3)nc12,85.7% (active)
17,CC(OC(=O)CNC(=O)c1ccc(Cl)c([N+](=O)[O-])c1)C(=O)NCc1ccco1 (configuration not stated),5.2% (inactive)
18,O=C(c1ccc(Cl)c([N+](=O)[O-])c1)N1CCN(c2ccccc2)CC1,-1.9% (inactive)
19,O=C(COc1ccc(S(=O)(=O)N2CCOCC2)cc1Cl)N1CCOCC1,1.5% (inactive)
20,O=C(c1cc(COc2c(F)cccc2F)on1)N1CCSCC1,19% (inactive)
21,c1ccc(C(=NNc2nc3ccccc3s2)c2ccccn2)cc1,-25.7% (inactive)
22,COc1ccc(NC(=O)C2C3CCC(O3)C2C(=O)O)cc1OC (configuration not stated),-25.3% (inactive)

row,Structure (SMILES),inhibition
1,O=S1(=O)CC(N2CCC(Cc3ccccc3)CC2)CN1Cc1ccccc1 (configuration not stated),-8.1% (inactive)
2,COC(c1ccccc1)(c1ccccc1)C(Oc1nc(C)cc(C)n1)C(=O)O (configuration not stated),3.3% (inactive)
3,CCOC(=O)/C(=C\c1ccc([N+](=O)[O-])cc1)C(=O)c1cc(C(C)=O)c(Nc2ccccc2)s1,18.8% (inactive)
4,COc1cncc(-c2cnc3sc(NCCc4ccccn4)nn23)c1,74.1% (active)
5,CC(=O)N(CN1C(=O)C2CC=CCC2C1=O)c1cccc(Cl)c1 (configuration not stated),-5.3% (inactive)
6,O=C(Cn1c(NCCO)nc2ccccc21)c1ccc(Cl)cc1Cl,1.6% (inactive)
7,CC1(C(=O)NS(=O)(=O)c2ccccc2)CCN1C(=O)C/C=C/c1ccccc1 (configuration not stated),0.3% (inactive)
8,c1csc(-c2nnc(COc3ncnc4sccc34)o2)c1,18.1% (inactive)
9,CCOC(=O)c1ccc(-c2ccc3ncnc(N(C)Cc4sccc4C)c3c2)o1,32.3% (inactive)
10,COc1ccc(/C=C(\C#N)C(=O)NCCCn2ccnc2)cc1,10.2% (inactive)
11,Cc1ccc(OC(=O)c2cncc(Br)c2)c(C)c1,1.1% (inactive)
12,COc1ccc(NC(=O)/C(C#N)=C\c2cc(OC)c(OCc3ccc(C(=O)O)cc3)cc2Br)cc1,-82.3% (inactive)
13,CC(=O)Nc1ccc(S(=O)(=O)NCC2CCC(C(=O)NCCc3ccccc3)CC2)cc1 (configuration not stated),8.9% (inactive)
14,Cc1cccc(NC(=O)Cn2cc(C(=O)c3ccco3)c3ccccc32)c1,-7.8% (inactive)
15,CC(C)C(=O)Nc1c2c(nn1-c1ccccc1)CSC2,7% (inactive)
16,CC(C[N+](C)(C)C)OC(N)=O (configuration not stated),3.2% (inactive)
17,O=C(COC(=O)c1ccc(Cl)nc1)NCc1ccc2c(c1)OCO2,-9.2% (inactive)
18,Cc1nn(-c2ccccc2)c(Cl)c1/C=N/NC(=O)c1nn(C)cc1[N+](=O)[O-],52% (active)
19,O=Cc1c(NCCc2cccc(F)c2)c2ccccc2[nH]c1=O,5% (inactive)
20,Cc1ccc(S(=O)(=O)N2CCCC2CO)cc1 (configuration not stated),-11% (inactive)
21,O=C(CNC(=O)c1ccccc1)NCC(=O)OCc1ccc(Cl)cc1,-4.1% (inactive)

# Reference: PubChem BioAssay AID588850 (Sanford-Burnham Center for Chemical Genomics, 2011)
